This passage reports composite z-score and z-score results from PubChem BioAssay.

The structures appear in SMILES notation. The source made the active and inactive calls.

A short description of assay [1]: small molecules captured by biotinylated probe aFSTL3 – biochemical, small-molecule microarray, fluorescence 635/667, stem cell growth factor project, primary screen (AID 1064).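 Also: measures binding of the biotinylated anti-FSTL3 antibody to printed compounds.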 Particulars: higher = more signal.
The nature of assay [2]: binders from COS7 lysate, DM2A8 probe, primary screen, torsin A project, cell lysate, small-molecule microarray, fluorescence 635/667 (AID 1065). Particulars: higher = more signal, COS7 lysate expressing mutant human TOR1A.
A short description of assay [3]: small molecules captured by biotinylated probe aFGF2 – biochemical, small-molecule microarray, fluorescence 635/667, stem cell growth factor project, primary screen (AID 1067).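 Also: measures binding of biotinylated aFGF2 protein to printed compounds on slides; z-score merges feature fluorescence and signal-to-noise across triplicate slides.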 Particulars: higher = more signal.
Assay [4] can be described thus: small molecules captured by biotinylated probe aFGF10 – biochemical, small-molecule microarray, fluorescence 635/667, stem cell growth factor project, primary screen (AID 1071).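 Also: score merges 667 nm spot intensity and signal to noise from triplicate slides.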 As to conditions: higher = more signal.
The target in assay [5] is Neurogenic locus notch homolog protein 2 (Homo sapiens) (UniProt Q04721). Nature of the assay: small molecules binding Notch2 protein – biochemical, small-molecule microarray, 635 nm fluorescence, stem cell growth factors, primary screen (AID 1073). Particulars: higher = more signal.
Sequence of Neurogenic locus notch homolog protein 2 (Homo sapiens) (Q04721 whole entry, looked up, canonical isoform): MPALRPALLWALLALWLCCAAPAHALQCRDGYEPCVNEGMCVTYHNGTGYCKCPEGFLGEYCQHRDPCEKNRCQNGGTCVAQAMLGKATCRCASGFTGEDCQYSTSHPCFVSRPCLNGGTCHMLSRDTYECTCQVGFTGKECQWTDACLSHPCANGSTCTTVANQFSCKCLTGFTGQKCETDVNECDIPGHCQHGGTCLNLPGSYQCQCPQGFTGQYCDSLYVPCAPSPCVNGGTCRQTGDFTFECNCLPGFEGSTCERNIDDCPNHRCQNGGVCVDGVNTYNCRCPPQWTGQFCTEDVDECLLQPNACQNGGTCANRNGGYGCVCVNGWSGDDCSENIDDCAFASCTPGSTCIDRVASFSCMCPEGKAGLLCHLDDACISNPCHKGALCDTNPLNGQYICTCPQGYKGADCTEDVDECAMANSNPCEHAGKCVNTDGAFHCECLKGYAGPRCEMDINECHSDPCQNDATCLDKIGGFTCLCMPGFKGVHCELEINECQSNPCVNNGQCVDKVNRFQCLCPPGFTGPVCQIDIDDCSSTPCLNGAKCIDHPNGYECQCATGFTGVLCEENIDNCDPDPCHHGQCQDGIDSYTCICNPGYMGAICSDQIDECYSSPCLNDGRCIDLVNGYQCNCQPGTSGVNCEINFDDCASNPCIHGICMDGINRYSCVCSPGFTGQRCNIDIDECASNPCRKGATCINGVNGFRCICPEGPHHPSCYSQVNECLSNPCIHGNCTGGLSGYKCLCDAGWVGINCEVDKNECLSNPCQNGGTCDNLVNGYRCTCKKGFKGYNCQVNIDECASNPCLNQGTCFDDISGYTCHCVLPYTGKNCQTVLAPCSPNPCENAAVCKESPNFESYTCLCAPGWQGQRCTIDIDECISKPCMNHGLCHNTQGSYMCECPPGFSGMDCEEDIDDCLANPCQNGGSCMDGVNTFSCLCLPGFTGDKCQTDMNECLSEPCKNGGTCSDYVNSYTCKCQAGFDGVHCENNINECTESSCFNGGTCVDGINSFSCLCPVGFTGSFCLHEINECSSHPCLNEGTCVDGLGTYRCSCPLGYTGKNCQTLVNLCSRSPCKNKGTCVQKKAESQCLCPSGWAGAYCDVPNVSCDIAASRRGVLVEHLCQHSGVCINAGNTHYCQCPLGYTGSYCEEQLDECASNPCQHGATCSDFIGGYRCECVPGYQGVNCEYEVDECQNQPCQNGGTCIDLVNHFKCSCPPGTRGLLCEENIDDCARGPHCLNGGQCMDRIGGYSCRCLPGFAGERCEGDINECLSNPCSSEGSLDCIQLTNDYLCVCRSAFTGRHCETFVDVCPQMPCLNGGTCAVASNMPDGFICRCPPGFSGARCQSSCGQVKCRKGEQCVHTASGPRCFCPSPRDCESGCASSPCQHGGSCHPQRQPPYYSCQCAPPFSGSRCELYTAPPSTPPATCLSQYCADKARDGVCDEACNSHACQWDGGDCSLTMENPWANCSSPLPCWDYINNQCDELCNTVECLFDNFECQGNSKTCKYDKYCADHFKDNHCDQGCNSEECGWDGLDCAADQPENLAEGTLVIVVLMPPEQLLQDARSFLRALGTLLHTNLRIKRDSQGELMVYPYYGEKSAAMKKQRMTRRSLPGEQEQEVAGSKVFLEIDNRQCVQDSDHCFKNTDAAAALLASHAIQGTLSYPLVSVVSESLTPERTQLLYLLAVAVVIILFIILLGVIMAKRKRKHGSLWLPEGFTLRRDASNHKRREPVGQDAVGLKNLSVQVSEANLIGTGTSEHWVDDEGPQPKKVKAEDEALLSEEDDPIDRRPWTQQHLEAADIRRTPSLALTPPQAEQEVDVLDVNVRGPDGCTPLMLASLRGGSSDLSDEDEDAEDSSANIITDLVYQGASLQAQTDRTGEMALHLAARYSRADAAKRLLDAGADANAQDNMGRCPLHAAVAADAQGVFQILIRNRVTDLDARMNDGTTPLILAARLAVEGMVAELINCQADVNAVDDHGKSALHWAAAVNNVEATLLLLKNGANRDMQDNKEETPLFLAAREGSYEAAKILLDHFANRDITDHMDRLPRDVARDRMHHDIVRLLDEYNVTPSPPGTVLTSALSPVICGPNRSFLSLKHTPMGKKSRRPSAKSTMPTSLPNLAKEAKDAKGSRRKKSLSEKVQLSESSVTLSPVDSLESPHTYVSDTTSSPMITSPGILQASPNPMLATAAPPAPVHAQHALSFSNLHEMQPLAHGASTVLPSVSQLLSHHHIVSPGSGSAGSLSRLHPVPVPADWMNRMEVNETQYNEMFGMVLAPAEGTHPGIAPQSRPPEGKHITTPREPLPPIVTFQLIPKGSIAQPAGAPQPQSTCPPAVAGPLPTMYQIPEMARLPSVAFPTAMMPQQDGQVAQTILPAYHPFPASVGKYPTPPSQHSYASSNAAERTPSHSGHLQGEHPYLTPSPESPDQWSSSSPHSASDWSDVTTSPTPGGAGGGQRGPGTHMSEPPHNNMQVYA
Assay [6] addresses Pro-neuregulin-1, membrane-bound isoform (Homo sapiens) (UniProt Q02297). The experiment in a line: small molecules binding neuregulin-1 protein – biochemical, small-molecule microarray, fluorescence 635/667, psychiatric disease protein project, primary screen (AID 1075).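 Also: score combines 667 nm spot fluorescence with signal to noise.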 Particulars: NRG1 binding, 635 nm fluorescence, higher = more signal.
For assay [7], the system named is Neuregulin-1 EGF-like domain. Nature of the assay: small molecules binding NRG1 EGF domain – biochemical, small-molecule microarray, 635 nm fluorescence, primary screen (AID 1081).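 Also: binding of the protein to compounds printed on small-molecule microarray slides.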 Particulars: higher = more signal.
Assay [8] is described as follows: FRG1 expression reporter modulators in myotubes – cell-based, C2C12 myotubes, firefly/Renilla luciferase, luminescence, FRG1 inhibition for FSHD, primary screen (AID 1084). Particulars: FRG1 promoter luciferase, higher = more signal, called active from +8 up or from −8 down.
Assay [9] in a line: small molecules captured by biotinylated probe aFST – biochemical, small-molecule microarray, fluorescence 635/667, stem cell growth factor project, primary screen (AID 1086).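 Also: score merges 667 nm fluorescence with signal-to-noise of each printed compound spot.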 As to conditions: higher = more signal.
A short description of assay [10]: binders of probe aHhip on microarray, primary screen, stem cell growth factor project, biochemical, small-molecule microarray, fluorescence 635/667 (AID 1087).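 Also: score merges spot fluorescence at 667nm with spot signal to noise ratio.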 As to conditions: higher = more signal.

Sequence of Pro-neuregulin-1, membrane-bound isoform (Homo sapiens) (Q02297 whole entry, looked up, the tested form may be a part, canonical isoform): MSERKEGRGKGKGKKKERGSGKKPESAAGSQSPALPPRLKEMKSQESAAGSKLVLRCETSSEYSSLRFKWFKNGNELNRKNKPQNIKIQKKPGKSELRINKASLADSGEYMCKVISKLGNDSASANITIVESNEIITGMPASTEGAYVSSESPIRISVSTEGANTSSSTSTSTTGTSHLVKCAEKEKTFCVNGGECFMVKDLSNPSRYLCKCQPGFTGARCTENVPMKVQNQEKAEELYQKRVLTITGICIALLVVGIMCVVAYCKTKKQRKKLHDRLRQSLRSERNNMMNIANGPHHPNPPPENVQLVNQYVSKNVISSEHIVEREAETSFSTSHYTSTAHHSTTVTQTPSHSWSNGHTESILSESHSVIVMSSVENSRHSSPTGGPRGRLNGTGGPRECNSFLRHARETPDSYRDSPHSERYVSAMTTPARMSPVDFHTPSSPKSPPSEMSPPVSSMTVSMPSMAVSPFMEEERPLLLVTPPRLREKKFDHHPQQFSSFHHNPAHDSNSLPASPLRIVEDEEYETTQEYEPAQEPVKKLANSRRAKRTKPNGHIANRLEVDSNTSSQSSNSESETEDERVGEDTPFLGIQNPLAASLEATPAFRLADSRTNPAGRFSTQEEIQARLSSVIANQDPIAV

In the case of `COC(=O)[C@@]1(Cc2ccccc2N=[N+]=[N-])N=C(c2ccc(OCCCO)cc2)O[C@H]1c1ccccc1CN=[N+]=[N-]`, the composite z-score in assay [1] was 0.413; in [2], 0.378; in assay [3] it was -0.0899; in assay [4] it was -0.136; in assay [5], 0.0109; in assay [6], 1.12. Further, the composite z-score in [7] is 1.29; in [9] it was 0.69; in [10], 0.0053. Also, the z-score in [8] was -1.38 (inactive).

Take `O=C1O[C@H](c2ccccc2)[C@H](c2ccccc2)N2[C@H]1[C@@H](C(=O)Nc1nc3ccccc3s1)[C@]1(C(=O)Nc3ccc(C#CC4=CCCCC4)cc31)[C@H]2c1ccccc1OCCO`: the composite z-score was -0.572 in assay [1]; 0.255 in [2]; 0.0075 in [3]; 0.552 in assay [4]; 1.16 in [5]; 1.59 in [6]. The composite z-score in [7] is 1.06; in assay [9], 0.459; in assay [10] it was -0.0726. In addition, in assay [8], the z-score was 0.59 (inactive).

With `O=C1c2ccccc2[C@](Cc2ccccc2I)(C(=O)NCC(F)(F)F)[C@H](c2ccc(CO)cc2)N1Cc1ccccc1C(F)(F)F`, the composite z-score is -0.379 in [1]; 0.57 in assay [2]; -0.0856 in assay [3]; 0.22 in assay [4]; 0.902 in assay [5]; 1 in assay [6]. For the same compound, the values for the composite z-score in assay [7], in assay [9] and in assay [10] were 1.2, 1.16 and -0.466, respectively. For the same compound, in assay [8], the z-score was -0.307 (inactive).

In the case of `Cc1ccc(S(=O)(=O)c2cc3oc2CC[C@@H](CO)NC(=O)N(C)Cc2cn(nn2)C[C@H](Cc2ccccc2)NC3=O)cc1`, the composite z-score was 0.0181 in assay [1]; 0.345 in [2]; -0.0538 in assay [3]; 0.175 in assay [4]; -0.881 in [5]; 0.226 in assay [6]. Further, the composite z-score in assay [7] is 0.807; in assay [9], -0.265; in assay [10] it was -0.194. For the same compound, the z-score in assay [8] is -0.618 (inactive).

Take `C=CC[C@]1(C(=O)N2CCCCC2)N=C(c2ccc(OCCCO)cc2)O[C@H]1c1ccccc1N=[N+]=[N-]`: the composite z-score in assay [1] is 1.16; in assay [2] it was 1.11; in assay [3], 0.256; in assay [4], 0.984; in [5] it was 1.5; in assay [6], 1.67. Also, the composite z-score was 1.24 in [7], 1.87 in [9] and -0.0237 in assay [10]. Further, in assay [8], the z-score was -2.1 (inactive).

As to `O=C1C2C=CC(C(O)C#Cc3ccccc3)N(Nc3ccccc3)C2C(=O)N1c1ccccc1` (stereo not given), the composite z-score in [1] is 0.532; in [2] it was -0.17; in assay [3], -0.0316; in assay [4], 0.208; in assay [5] it was 1.46; in assay [6] it was 1.74. Moreover, the composite z-score was 1.24 in [7], 0.246 in [9] and -0.226 in [10]. Besides, in [8], the z-score was 0.818 (inactive).

For `COC(=O)[C@@]1(Cc2ccc(OC)cc2)[C@H]2c3cc(C(=O)N(C)C)n(Cc4ccc(C)c(F)c4F)c3C[C@H]2CN1C(=O)c1ccccc1`, the composite z-score came out at 0.372 in assay [1]; 0.251 in assay [2]; 0.162 in [3]; 0.315 in assay [4]; 0.498 in [5]; 0.57 in assay [6]. The results for the composite z-score in assay [7], in [9] and in assay [10] were 0.964, 0.588 and 0.21, respectively. Moreover, the z-score in [8] is 0.803 (inactive).

For the compound `CO[C@H]1COC(=O)[C@@H](C)COC(=O)[C@H](Cc2ccccc2)NC(=O)CC=C[C@H]1C`, the composite z-score in assay [1] is -0.678; in assay [2], 0.995; in assay [3] it was -0.107; in assay [4] it was 0.131; in assay [5] it was -0.26; in assay [6] it was -0.323. For the same compound, the composite z-score in assay [7] was -0.703; in assay [9] it was 0.267; in assay [10], 0.0216. Further, the z-score in [8] is -0.117 (inactive).

`CCCC[C@H]1OB(O)C[C@H]2C1=C(COC)C[C@H]1C(=O)N(Cc3ccccc3)C(=O)[C@H]12`: the composite z-score in assay [1] is -0.193; in assay [2] it was 0.323; in assay [3], 0.0644; in assay [4], 0.3; in assay [5], 0.908; in assay [6], 0.173. Moreover, the composite z-score in assay [7] was -0.334; in assay [9], 0.633; in [10] it was 0.124. In addition, the z-score in assay [8] was -0.788 (inactive).

As to `COc1cc([C@@H]2N[C@H](C(=O)O)Cc3c2[nH]c2ccccc32)cc(OC)c1OC`, the composite z-score is -0.534 in [1]; 0.55 in assay [2]; -0.0806 in assay [3]; 0.28 in assay [4]; 0.507 in assay [5]; 0.0318 in assay [6]. Also, the composite z-score in [7] was -0.205; in assay [9] it was -0.134; in assay [10], 0.338. For the same compound, the z-score in [8] was -0.643 (inactive).

As for `COc1ccc([Si](C)(C)[C@H]2[C@H](CCO)O[C@@]3(C(=O)N(Cc4ccc(N5CCCCC5=O)cc4)c4ccccc43)[C@@H]2C)cc1`, the composite z-score in assay [1] was 0.0352; in [2], 0.959; in assay [3] it was -0.0747; in [4], -0.0971; in assay [5], 0.308; in assay [6] it was 1.46. Further, the figures for the composite z-score in [7], in assay [9] and in [10] were 1.05, 0.172 and -0.0994, respectively. Further, in assay [8], the z-score was -4.59 (inactive).

Turning to `C[C@@H]1NC(=O)[C@H](Cc2ccccc2)NC(=O)[C@@]23C(=O)N[C@@H](Cc4ccccc4)C2[C@H](C)[C@@]2(C)O[C@H]2C3/C=C/C/C=C\CNC1=O` (stereo not given in full), the composite z-score was -0.191 in assay [1]; -0.0483 in assay [2]; -0.111 in [3]; 0.0009 in assay [4]; -0.315 in assay [5]; -0.318 in assay [6]. Also, the composite z-score in assay [7] was -0.603; in [9], -0.784; in assay [10] it was 0.122. Further, in assay [8], the z-score is -0.225 (inactive).

On to `CCOC(=O)C1=CC[C@@H](c2ccc(-c3ccc(OCc4ccccc4)cc3)c(OC)c2)N(S(=O)(=O)c2ccc(C)cc2)[C@H]1c1ccccc1`, for which the composite z-score in assay [1] is -0.216; in [2], 0.448; in [3], 0.0188; in [4], 0.668; in assay [5] it was 1.49; in assay [6], 1.36. Also, the results for the composite z-score in assay [7], in assay [9] and in assay [10] were 0.952, 0.9 and 0.314, respectively. The z-score in assay [8] is 0.141 (inactive).

`CCCC=C(CCC)[C@@H](NC(=O)c1ccc(C(F)(F)F)cc1)c1ccccc1`: the composite z-score was -0.0795 in assay [1]; 0.333 in assay [2]; -0.0483 in [3]; -0.195 in assay [4]; 0.237 in assay [5]; -0.256 in [6]. Besides, the composite z-score in assay [7] was 0.113; in assay [9], 0.587; in assay [10], -0.0296. Besides, the z-score in assay [8] is 2.78 (inactive).
